In PubChem BioAssay AID2620 (National Center for Advancing Translational Sciences (NCATS), 2010):
Inconclusive results are not listed. The source made the active and inactive calls. Calls follow the shape of the dose curve; as a rule, active = well fitted curve in the direction sought with a large enough effect; inconclusive = small, poorly fitted or top-dose-only effect, or another doubt; inactive = no such curve, though single readings can be large or run the other way.

These compounds were tested against Pyruvate kinase PKM (Homo sapiens) (UniProt P14618) (assay: Secondary LDH Assay for Activators of Human Pyruvate Kinase M1 Isoform: for Probe SAR). Details: purified hPK-M1, LDH-coupled NADH fluorescence kinetic; series mostly up to 58.2 µM; activity change, negative = inhibition: at the top concentration.
Procedure, shortened: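 10 nM hPK-M1 coupled to 1 uM LDH, with 0.1 mM PEP, 4.0 mM ADP, 0.2 mM NADH, 50 mM Tris pH 8.0, 200 mM KCl, 15 mM MgCl2 (final). NADH fluorescence depletion followed kinetically 3-6 min; initial rates normalized to uninhibited controls.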
Also: % of control where 0% means no effect.

Pyruvate kinase PKM (Homo sapiens), sequence (P14618 whole entry, looked up, canonical isoform): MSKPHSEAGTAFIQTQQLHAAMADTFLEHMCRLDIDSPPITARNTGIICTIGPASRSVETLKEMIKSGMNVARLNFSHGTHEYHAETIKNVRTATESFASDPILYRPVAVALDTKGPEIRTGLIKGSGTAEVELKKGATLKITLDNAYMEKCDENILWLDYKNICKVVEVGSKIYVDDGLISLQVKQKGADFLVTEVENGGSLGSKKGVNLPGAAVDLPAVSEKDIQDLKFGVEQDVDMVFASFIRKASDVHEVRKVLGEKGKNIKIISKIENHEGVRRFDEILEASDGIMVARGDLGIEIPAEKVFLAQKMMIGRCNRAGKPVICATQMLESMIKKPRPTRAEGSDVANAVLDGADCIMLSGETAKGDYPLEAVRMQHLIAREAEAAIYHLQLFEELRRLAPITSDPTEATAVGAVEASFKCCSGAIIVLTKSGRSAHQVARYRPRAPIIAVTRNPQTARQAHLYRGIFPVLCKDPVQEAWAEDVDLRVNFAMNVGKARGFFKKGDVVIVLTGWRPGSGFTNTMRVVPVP

Activity change, negative = inhibition, inactive:
O=S1(=O)N=C(Oc2ccccc2)c2ccccc21 3.28% [at 82.8 µM]
Cc1ccc(NS(=O)(=O)c2cc3c(cc2Cl)CCC(=O)N3)cc1Cl 4.63%
COc1ccc(-c2nc3cccc(C)n3c2Nc2ccc(C)cc2)cc1 2.94%
O=C1CCc2cc(S(=O)(=O)Nc3ccc4ccccc4c3)ccc2N1 7.62%
Cc1ccc(NS(=O)(=O)c2ccc3c(c2)CCCC(=O)N3)cc1C 7.88%
O=C1CCc2cc(Cl)c(S(=O)(=O)Nc3ccc(Cl)c(Cl)c3)cc2N1 2.94%
Cc1ccc(N[S+](=O)([O-])c2cc3c(cc2CCc2ccccc2)NC(=O)CO3)cc1C 3.8%
O=C1c2ccccc2C(=O)N1c1ccccn1 -0.541%
Cc1ccc2nc(-c3ccc(C)o3)c(Nc3ccc(F)cc3)n2c1 -22%
Cc1ccc(NS(=O)(=O)c2ccc3c(c2)n(C)c(=O)n3C)cc1C -3.97%
O=C1c2ccccc2C(=O)N1c1cccc(=O)[nH]1 6.57%
Cc1ccc(NS(=O)(=O)c2ccc3c(c2)CCC(=O)N3)cc1C 7.13%
Cc1ccc(NS(=O)(=O)c2ccc(F)cc2)cc1C 2.07%
Cc1ccc(NS(=O)(=O)c2cc3c(cc2N(C)C)CCC(=O)N3)cc1C 1.17%
CN(C)c1cccc(S(=O)(=O)N2CCCN(S(=O)(=O)c3ccc4c(c3)OCCO4)CC2)c1 8.35%
CC(C)Nc1cccc(S(=O)(=O)N2CCCN(S(=O)(=O)c3ccc4c(c3)OCCO4)CC2)c1 2%
Cc1ccc(NS(=O)(=O)c2ccc3c(c2)CCC(=O)N3)cc1F 0.152%
O=C1CCc2cc(S(=O)(=O)Nc3cccc(F)c3)ccc2N1 -2.67%
COc1cc(F)c(S(=O)(=O)N2CCCN(S(=O)(=O)c3cccc(N)c3)CC2)c(F)c1 13.9%
Cc1ccc(NS(=O)(=O)c2cc3c(cc2C)OCC(=O)N3)cc1C 1.24%
Cc1ccc(NS(=O)(=O)c2ccc(-c3ccccc3)cc2)cc1C 1.51%
Cc1ccc(NS(=O)(=O)c2cc3c(cc2-c2ccccc2)NC(=O)CO3)cc1C -1.77%
Cc1ccc(NS(=O)(=O)c2cccc(C(=O)O)c2)cc1C 8.05%
CC(=O)N1CCc2cc(S(=O)(=O)Nc3ccc(C)c(C)c3)ccc21 8.26%
O=C1CCc2cc(S(=O)(=O)Nc3cccc(-c4ccccc4)c3)ccc2N1 5.22%
COc1ccccc1N1C(=O)c2ccccc2C1=O 11.6%
Cc1cc(NS(=O)(=O)c2ccc3c(c2)CCC(=O)N3)ccc1F 4.47%
O=C1CCc2cc([S+](=O)([O-])Nc3ccc(N[S+](=O)([O-])c4ccc5c(c4)CCC(=O)N5)cc3)ccc2N1 -2.5%
Cc1ccc(NS(=O)(=O)c2ccc3c(c2)oc(=O)n3C)cc1C 9.95%
O=C1CCc2cc(S(=O)(=O)Nc3ccccn3)ccc2N1 -5.19%
